Experimental data from the supplement of paper PMC6555819.

Test system: PPARg homodimer (NR concentration 180 nM)
Assay: PBM binding z-score (relative to random genomic background probes); higher = stronger binding; sequences stand for … in GC…GCGATTGACAGCGTAGAATGAAGG
Outline: (§1)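 Binding z-scores take random background probes as their reference. They come from custom Agilent 4×180K protein-binding microarrays incubated 1 h with ligand-free nuclear receptor dimers, with antibodies against each partner (one per run) detecting binding. Scanned fluorescence was regression-normalized.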

Sequence | PBM binding z-score
CTATGTAGGTTAAGGGGGTTATTCAGTTTGAAAG | 2.61
TCGAGTAGGTTACGGAGGCATTCAGGGATGAAGA | 0.325
CTATGTAGGTTAAGCGGGTCATTCAGTTTGAAAG | 2.08
CGATGTAGGTTAAGGGGGTCATTCAGTTTGAAAG | 5.88
CTATGTAGGTTAAGGGGGCCATTCAGTTTGAAAG | 1.77
CTATGCAGGTTAAGGGGGTCATTCAGTTTGAAAG | 2.68
TCGAGTAGGTTACTGGGGCATTCAGGGATGAAGA | 0.888
CCGACTAGGTTACGAGGGGGCATTCAGTGCGAAT | 1.66
CCGAGTAGGTTACGAGGGGGCATTCGGTGCGAAT | 1.85
TCGAGTAGGTTACGGGGGCATTCAGGGATGAAGA | 1.92
TCGAGTAGGTTACGGGGGCATTAAGGGATGAAGA | 1.98
CAATGTAGGTTAAGGGGGTCATTCAGTTTGAAAG | 7.74
CTATGTAGGTTAATGGGGTCATTCAGTTTGAAAG | 3.7
CCGAGTAGGTTACGAGGCGGCATTCAGTGCGAAT | 0.605
CCGAGTAGGTTACGAGGGCGCATTCAGTGCGAAT | -0.00528
CTATGTAGGTGAAGGGGGTCATTCAGTTTGAAAG | 2.81
TCTAGTAGGTTACGGGGGCATTCAGGGATGAAGA | 2.93
CCGAGTAAGTTACGAGGGGGCATTCAGTGCGAAT | 0.949
CTATGTAGGGTAAGGGGGTCATTCAGTTTGAAAG | 4.11
CTATGTAGGTTAAAGGGGTCATTCAGTTTGAAAG | 7.13

Sequence | PBM binding z-score
CTCTGTAGGTTAAGGGGGTCATTCAGTTTGAAAG | 3.78
TCGAGTAGGTTACGGGGGCATTGAGGGATGAAGA | 2.89
CCGAGTAGGTAACGAGGGGGCATTCAGTGCGAAT | 0.975
CTATTTAGGTTAAGGGGGTCATTCAGTTTGAAAG | 5.85
CTATGTAGGTTCAGGGGGTCATTCAGTTTGAAAG | 3.3
TCGAGTAGGTTACGGGCGCATTCAGGGATGAAGA | 0.541
CTATGTACGTTAAGGGGGTCATTCAGTTTGAAAG | 3.11
CCGAGTAGGTTCCGAGGGGGCATTCAGTGCGAAT | 1.1
CTATGTAGGTTAAGGGGGTCATTTAGTTTGAAAG | 3.59
CCGATTAGGTTACGAGGGGGCATTCAGTGCGAAT | 1.22
CTATGTAGGTTAACGGGGTCATTCAGTTTGAAAG | 2.41
TCGAGTAGGTTACGGGGGCATCCAGGGATGAAGA | 2.37
CCGAGTAGGTTATGAGGGGGCATTCAGTGCGAAT | 1.86
CCGAGTAGGTCACGAGGGGGCATTCAGTGCGAAT | 2.44
TCGAGTAGGTTACGCGGGCATTCAGGGATGAAGA | 0.356
CCGCGTAGGTTACGAGGGGGCATTCAGTGCGAAT | 1.12
CTATGTAGGTTAAGGGGTTCATTCAGTTTGAAAG | 1.79
CCGAGTAGGTTACGATGGGGCATTCAGTGCGAAT | -0.0463
TCGAGTAGGTTACGGGGTCATTCAGGGATGAAGA | 2.46

Test system: PXR:RXRa (NR concentration 270 nM, RXRa partner concentration 90 nM)
Assay: as above
Outline: as §1

Sequence | PBM binding z-score
CTATGTAGGTTAAGGGGGTTATTCAGTTTGAAAG | 3.46
TCGAGTAGGTTACGGAGGCATTCAGGGATGAAGA | 0.0271
CTATGTAGGTTAAGCGGGTCATTCAGTTTGAAAG | 3.8
CGATGTAGGTTAAGGGGGTCATTCAGTTTGAAAG | 6.1
CTATGTAGGTTAAGGGGGCCATTCAGTTTGAAAG | 2.69
CTATGCAGGTTAAGGGGGTCATTCAGTTTGAAAG | 5.97
CCGACTAGGTTACGAGGGGGCATTCAGTGCGAAT | 4.6
CCGAGTAGGTTACGAGGGGGCATTCGGTGCGAAT | 4.83
TCGAGTAGGTTACGGGGGCATTAAGGGATGAAGA | 2.76
CAATGTAGGTTAAGGGGGTCATTCAGTTTGAAAG | 6.21
CCGAGTAGGTTACGAGGCGGCATTCAGTGCGAAT | -0.147
CCGAGTAGGTTACGAGGGCGCATTCAGTGCGAAT | 0.483
CTATGTAGGTGAAGGGGGTCATTCAGTTTGAAAG | 5.89
TCTAGTAGGTTACGGGGGCATTCAGGGATGAAGA | 3.79
CTATGTAGGGTAAGGGGGTCATTCAGTTTGAAAG | 5.91
CTCTGTAGGTTAAGGGGGTCATTCAGTTTGAAAG | 6.17
CCGAGTAGGTAACGAGGGGGCATTCAGTGCGAAT | 3.42
CTATTTAGGTTAAGGGGGTCATTCAGTTTGAAAG | 5.9
CTATGTAGGTTCAGGGGGTCATTCAGTTTGAAAG | 6.29
TCGAGTAGGTTACGGGCGCATTCAGGGATGAAGA | -0.126
CTATGTACGTTAAGGGGGTCATTCAGTTTGAAAG | 5.68
CTATGTAGGTTAAGGGGGTCATTTAGTTTGAAAG | 5.59
CCGATTAGGTTACGAGGGGGCATTCAGTGCGAAT | 4.69
CCGAGTAGGTTATGAGGGGGCATTCAGTGCGAAT | 4.85
CCGCGTAGGTTACGAGGGGGCATTCAGTGCGAAT | 4.76
CTATGTAGGTTAAGGGGTTCATTCAGTTTGAAAG | 5.14
CCGAGTAGGTTACGATGGGGCATTCAGTGCGAAT | 0.69
